# Measurements published in PubChem BioAssay (NCATS).
# Results filed as inconclusive are left out. Where a call stands in place of a potency, no number is given. A number with no mark means an inactive call. Activity calls are given as the source filed them. Calls come from the whole dose curve; as a rule, active = well fitted curve in the direction sought with a large enough effect; inconclusive = small, poorly fitted or top-dose-only effect, or another doubt; inactive = no such curve, though single readings can be large; an effect the other way counts as inactive or inconclusive.
# Legend:
# [1] = Primary qHTS for inhibitors of nuclear receptor binding SET domain protein 2 (NSD2) in an isogenic RCH-ACV NSD2 p.E1099K mutant (9B) (AID 1645876)
# [2] = Primary qHTS for inhibitors of nuclear receptor binding SET domain protein 2 (NSD2) in an RCH-ACV wild type WT cells (2C) (AID 1645877); note: potency is the fitted concentration of half-maximal effect
# Note: nearly all actives have a fitted effect of over 70% in size.
smiles,measurement,setting,value
CC1CCC2C(C)(C)C(O)CCC2(C)C12Cc1c(O)cc3c(c1O2)C(N)=NC3 (stereo not given),Potency,[1],inactive
same,Potency,[2],inactive
CC1=C2C3OC(=O)C(C)C3(O)CCC2(C)CCC1=O (stereo not given),Potency,[1],inactive
same,Potency,[2],inactive
OC[C@H]1O[C@@H](OCCc2ccc(O)cc2)[C@H](O)[C@@H](O)[C@@H]1O,Potency,[1],inactive
same,Potency,[2],inactive
COc1cc(C2Oc3c(OC)cc(CCCO[C@@H]4O[C@H](CO)[C@@H](O)[C@H](O)[C@H]4O)cc3C2CO)ccc1O (stereo not given in full),Potency,[1],inactive
same,Potency,[2],inactive
C=C1C(O[C@@H]2O[C@H](CO)[C@@H](O)[C@H](O)[C@@H]2O)CC2C(C)(C)C(O)CCC2(C)C1CC/C(C)=C\CO (stereo not given in full),Potency,[1],inactive
same,Potency,[2],inactive
C[C@]1(O)CC[C@@H]2C(C(=O)O)=CO[C@@H](O[C@@H]3O[C@H](COC(=O)c4ccc(O)cc4)[C@@H](O)[C@H](O)[C@H]3O)[C@@H]21,Potency,[1],inactive
same,Potency,[2],inactive
CN1C(=O)c2ccccc2-n2c(nc3ccccc3c2=O)/C1=C/c1ccccc1,Potency,[1],inactive
same,Potency,[2],inactive
COc1ccc2c(c1)O[C@H](O[C@@H]1O[C@H](CO)[C@@H](O)[C@H](O)[C@H]1O)C(=O)N2,Potency,[1],inactive
same,Potency,[2],inactive
CO/N=C(/C(=O)N[C@@H]1C(=O)N2C(C(=O)O)=C(CSC(=O)c3ccco3)CS[C@H]12)c1csc(N)n1,Potency,[1],inactive
same,Potency,[2],inactive
C[C@@H]1O[C@@H](O[C@H]2[C@H](OC(C#N)c3ccc(O)cc3)O[C@H](CO)[C@@H](O)[C@@H]2O)[C@H](O)[C@H](O)[C@H]1O (stereo not given in full),Potency,[1],inactive
same,Potency,[2],inactive
C[C@@H]1O[C@@H](O[C@H]2[C@H](O[C@H]3CC[C@@]4(C)C(CC[C@]5(C)C4CC=C4C6CC(C)(C)CC[C@]6(C(=O)O[C@@H]6O[C@H](CO[C@@H]7O[C@H](CO)[C@@H](O[C@@H]8O[C@@H](C)[C@H](O)[C@@H](O)[C@H]8O)[C@H](O)[C@H]7O)[C@@H](O)[C@H](O)[C@H]6O)CC[C@]45C)[C@]3(C)CO)OC[C@H](O)[C@@H]2O)[C@H](O)[C@H](O)[C@H]1O (stereo not given in full),"activity change, negative = viability loss",[1],-5.7% [at 9.23 µM]
same,"activity change, negative = cell killing",[2],-6.93% [at 9.23 µM]
NS(=O)(=O)NCCNc1nonc1C(=Nc1ccc(F)c(Br)c1)NO,Potency,[1],inactive
same,Potency,[2],inactive
CC(C)C1(O[C@@H]2O[C@H](CO)[C@@H](O)[C@H](O)[C@H]2O)CC=C(CO)CC1 (stereo not given in full),Potency,[1],inactive
same,Potency,[2],inactive
COC(=O)[C@@H]1C2CC3c4[nH]c5ccccc5c4CCN3CC2CC[C@@H]1O (stereo not given in full),Potency,[1],inactive
same,Potency,[2],inactive
C=C1CC[C@@H]2[C@](C)(CO[C@@H]3O[C@H](CO)[C@@H](O)[C@H](O)[C@H]3O)CCC[C@@]2(C)[C@@H]1CCC1=CCOC1=O,Potency,[1],inactive
same,Potency,[2],inactive
CC1C/C=C/C=C\CCCCC(O)C/C=C/C(=O)O1 (stereo not given),Potency,[1],inactive
same,Potency,[2],inactive
COc1cc(/C=C/C(=O)O[C@H]2[C@H](OC(=O)/C=C/c3cc(OC)c(O)c(OC)c3)O[C@H](CO[C@@H]3O[C@H](CO)[C@@H](O)[C@H](O)[C@H]3O)[C@@H](O)[C@@H]2O)ccc1O,Potency,[1],inactive
same,Potency,[2],inactive
CCC(C)/C=C(C)/C=C/C1=CC2=C(Cl)C(=O)C(C)(OC(C)=O)C(=O)C2=CN1C1CCCCN(C(CCC(N)=O)C(=O)O)C1=O (stereo not given),Potency,[1],inactive
same,Potency,[2],inactive
CCOC(=O)[C@H](CCc1ccccc1)N[C@@H](C)C(=O)N1C2CCCCC2C[C@H]1C(=O)O (stereo not given in full),Potency,[1],inactive
same,Potency,[2],inactive
CC1(C)CC[C@]2(C(=O)O)CC[C@]3(C)C(=CCC4[C@@]5(C)C[C@@H](O)[C@H](O)C(C)(C)C5CC[C@]43C)[C@@H]2[C@@H]1O (stereo not given in full),Potency,[1],inactive
same,Potency,[2],inactive
COc1cc(C/C(=C/NC(C)=O)N(CC(=O)Cc2ccccc2)C(C)=O)cc2c1OCO2,Potency,[1],inactive
same,Potency,[2],inactive
O=C1NC(Cc2ccc(O)cc2)C(=O)N2CCCC12 (stereo not given),Potency,[1],inactive
same,Potency,[2],inactive
C=C1C[C@]23C[C@H]1CC[C@H]2[C@]1(C)CCC[C@@]2(CO)C(=O)O[C@H]([C@H]21)[C@@H]3O,Potency,[1],inactive
same,Potency,[2],inactive
CC(C)=CCCC1(C)Oc2cc3c(c4c2C2C(O4)C(C)(O)CCC21)CN(C(CCC(=O)O)C(=O)O)C3=O (stereo not given),Potency,[1],inactive
same,Potency,[2],inactive
Cc1cc(O)cc(Oc2cc(C)c(C(=O)O)c(O)c2)c1,Potency,[1],inactive
same,Potency,[2],inactive
C/C=C(\C)C(=O)O[C@H]1[C@@H](O[C@]2(COC(=O)CC(C)C)O[C@H](COC(=O)C(C)C)[C@@H](OC(C)=O)[C@@H]2O)O[C@H](COC(C)=O)[C@@H](O)[C@@H]1O,Potency,[1],inactive
same,Potency,[2],inactive
O=C1[C@H](O[C@@H]2O[C@H](CO)[C@@H](O)[C@H](O)[C@H]2O)Oc2ccccc2N1O,Potency,[1],inactive
same,Potency,[2],inactive
CCCC(N[C@@H](C)C(=O)N1[C@H](C(=O)O)C[C@@H]2CCCC[C@@H]21)C(=O)OCC (stereo not given in full),Potency,[1],inactive
same,Potency,[2],inactive
COc1cc([C@@H]2Oc3c(OC)cc(CCCO)cc3[C@@H]2CO[C@@H]2O[C@H](CO)[C@@H](O)[C@H](O)[C@H]2O)ccc1O,Potency,[1],inactive
same,Potency,[2],inactive
CC(/C=C/C1(O)C2(C)COC1(C)CC(=O)C2)O[C@@H]1O[C@H](CO)[C@@H](O)[C@H](O)[C@H]1O (stereo not given in full),Potency,[1],inactive
same,Potency,[2],inactive
C=C[C@H]1[C@H](O[C@@H]2O[C@H](CO[C@@H]3OC[C@](O)(CO)[C@H]3O)[C@@H](O)[C@H](O)[C@H]2O)OC=C2C(=O)OCC[C@H]21,Potency,[1],inactive
same,Potency,[2],inactive
C=C1CC[C@H]2[C@@](C)(CCC(O)[C@@]2(C)CO)[C@@H]1C/C=C(/C(=O)O)C(O)CO (stereo not given in full),Potency,[1],inactive
same,Potency,[2],inactive
NC(=O)c1ccc(OCC2NC(=O)C3CCCN3C2=O)cc1 (stereo not given),Potency,[1],inactive
same,Potency,[2],inactive
C[C@H]1[C@H](C)CC[C@]2(C(=O)O)CC[C@]3(C(=O)O)C(=CCC4[C@@]5(C)CC[C@H](O[C@@H]6O[C@H](C)[C@@H](O)[C@H](O)[C@H]6O)C(C)(C)C5CC[C@]43C)[C@H]12 (stereo not given in full),Potency,[1],inactive
same,Potency,[2],inactive
COc1cc(CCc2ccccc2)c(C(=O)O)c2c1CC(C(C)(C)O)O2 (stereo not given),Potency,[1],inactive
same,Potency,[2],inactive
CCOc1nc2cccc(C(=O)O)c2n1Cc1ccc(-c2ccccc2-c2noc(=O)[nH]2)cc1,Potency,[1],inactive
same,Potency,[2],inactive
CC(C#N)C(C)O[C@@H]1O[C@H](CO)[C@@H](O)[C@H](O)[C@H]1O (stereo not given in full),Potency,[1],inactive
same,Potency,[2],inactive
O=C(O)Cc1nn(Cc2nc3cc(C(F)(F)F)ccc3s2)c(=O)c2nccnc12,Potency,[1],inactive
same,Potency,[2],inactive
CC1CCC23COC(=O)C2=CC(O)CC3C1(C)CCC1=CC(=O)OC1O (stereo not given),Potency,[1],inactive
same,Potency,[2],inactive
C=C1C2(CCC(=O)OC2(C)C)CC(OC(=O)/C(C)=C/C)C2(C)C13OC14C(=O)OC(C)(C(=O)C12C(=O)OC4C)C3OC(C)=O (stereo not given),Potency,[1],inactive
same,Potency,[2],inactive
CC1=CC(=O)CC(C)(C)C1(O)CCC(C)O (stereo not given),Potency,[1],inactive
same,Potency,[2],inactive
CC(=O)c1c(C)cc(O)cc1O[C@@H]1O[C@H](CO)[C@@H](O)[C@H](O)[C@H]1O,Potency,[1],inactive
same,Potency,[2],inactive
CCC(CCO[C@@H]1O[C@H](CO[C@H]2OC[C@](O)(CO)[C@H]2O)[C@@H](O)[C@H](O)[C@H]1O)C(C)(C)O (stereo not given in full),Potency,[1],inactive
same,Potency,[2],inactive
CC(=O)O[C@@H]1C[C@]2(C)[C@@]3(CCC4[C@@]5(C)CC[C@H](O[C@@H]6O[C@H](C(=O)O)[C@@H](O)[C@H](O[C@@H]7O[C@H](CO)[C@H](O)[C@H](O)[C@H]7O[C@@H]7O[C@@H](C)[C@H](O)[C@@H](O)[C@H]7O[C@@H]7OC[C@](O)(CO)[C@H]7O)[C@H]6O[C@@H]6O[C@H](CO)[C@H](O)[C@H](O)[C@H]6O)C(C)(C)C5CC[C@]42C)O[C@@H](O)[C@]12C3CC(C)(C)[C@@H](OC(=O)/C=C/c1ccc(O)c(O)c1)[C@@H]2OC(=O)/C=C/c1ccccc1 (stereo not given in full),"activity change, negative = viability loss",[1],-5.24% [at 9.23 µM]
same,"activity change, negative = cell killing",[2],-4.25% [at 9.23 µM]
C=C1CCC(OC(C)=O)C2(C)CC3(O)OC(=O)C(C)=C3CC12 (stereo not given),Potency,[1],inactive
same,Potency,[2],inactive
CC(=O)OC[C@@]12[C@@H](OC(C)=O)C[C@@H](C)[C@](C)([C@@H]3C[C@H]4C=CO[C@H]4O3)[C@H]1CCC[C@]21CO1,Potency,[1],inactive
same,Potency,[2],inactive
C=C1C[C@]23C[C@H]1CC[C@H]2[C@@]12C=C[C@H](O)[C@@](C)(C(=O)O1)[C@H]2[C@@H]3C(=O)O,Potency,[1],inactive
same,Potency,[2],inactive
CCC[C@@H]1C[C@@H](C(=O)N[C@@H]([C@H]2O[C@H](SC)[C@H](O)[C@@H](O)[C@@H]2O)[C@@H](C)O)N(C)C1,Potency,[1],inactive
same,Potency,[2],inactive
C=C1CCC2C(C)(CO[C@@H]3O[C@H](CO)[C@@H](O)[C@H](O)[C@H]3O)C(O)CCC2(C)C1C(=O)CC1=CCOC1=O (stereo not given in full),Potency,[1],inactive
same,Potency,[2],inactive
COc1cc(O[C@@H]2O[C@H](CO)[C@@H](O)[C@H](O)[C@H]2O)c(CCC(=O)OC[C@H]2O[C@@H](Oc3cc(OC)c(C4OC(=O)C(C)(O)C4O)cc3CCC(=O)O)[C@H](O)[C@@H](O)[C@@H]2O)cc1C1OC(=O)C(C)(O)C1O (stereo not given in full),"activity change, negative = viability loss",[1],-2.96% [at 9.23 µM]
same,"activity change, negative = cell killing",[2],-6.02% [at 9.23 µM]
CCOC(=O)c1ccnc(CNCC(=O)N(CC)CCN(C)C)c1,Potency,[1],inactive
same,Potency,[2],inactive
C/C=C(/C)C(=O)O[C@H]1C=C(C)C[C@H](OC(=O)c2ccc(O)cc2)C2[C@](O)(C(C)C)CC[C@@]21C (stereo not given in full),Potency,[1],inactive
same,Potency,[2],inactive
C[C@@H]1CCN(C(=O)CC#N)C[C@@H]1N(C)c1ncnc2[nH]ccc12,Potency,[1],inactive
same,Potency,[2],23.5 µM (active)
C=C1C(=O)OC2CC(C)=C(C(C)CCCO[C@@H]3O[C@H](CO)[C@@H](O)[C@H](O)[C@H]3O)C(O)C12 (stereo not given in full),Potency,[1],inactive
same,Potency,[2],inactive
C[C@@H]1O[C@@H](O[C@H]2[C@H](OC(=O)C34CCC(C)(C)CC3C3=CCC5C6(C)CC(O)C(O[C@@H]7O[C@H](CO)[C@@H](O)[C@H](O)[C@H]7O)C(C)(C(=O)O)C6CCC5(C)C3(CO)CC4)O[C@H](C)[C@H](O)[C@@H]2O)[C@H](O)[C@H](O)[C@H]1O[C@@H]1OC[C@@H](O)[C@H](O)[C@H]1O (stereo not given in full),"activity change, negative = viability loss",[1],3.3% [at 9.23 µM]
same,outcome,[2],inactive [at 9.23 µM]
